Compound activity deposited in PubChem BioAssay by National Center for Advancing Translational Sciences (NCATS).
Sfp PPTase inh = inhibitors of Bacillus subtilis Sfp phosphopantetheinyl transferase. Potency, µM, most hits filed as inhibitors. actives 3.5% (n = 310,000). Biochemical Sfp PPTase activity, qHTS;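 note: the enzyme is Sfp with the accession as filed and its product quenches rhodamine fluorescence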
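With Hepes-Na pH 7.6 buffer containing 10 mM MgCl2, Sfp (15 nM) modified BHQ-2-YbbR (12.5 uM) using rhodamine-CoA (5 uM). Two reads 30 minutes apart at 525/598 nm yielded each well's rate.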
BAZ2B inh = blocks human BAZ2B. Q9UIF8. AlphaScreen BAZ2B-H3K14Ac peptide displacement. Potency, µM (titrated, usually from 114 µM), actives largely listed as inhibitors. actives 4.4% (n = 360,000); note: nearly all actives have a fitted effect of over 60% in size
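AlphaScreen luminescence quantifies BAZ2B engagement of H3K14Ac peptide; the protein and biotinylated peptide are both at 50 nM final, buffer PBS pH 7.4 with 0.01% Tween-20, all steps at room temperature.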
G9a block = blocks human histone lysine methyltransferase G9a. AID 504332. actives 8.8% (n = 350,000). Q96KQ7. G9a H3K9 monomethylation, AlphaScreen, 2 h. Potency, µM (top dose mostly 102 µM), hits mostly inhibitors; note: nearly all actives have a fitted effect of over 75% in size
Target sequence (Q96KQ7 913-1193 limits assumed): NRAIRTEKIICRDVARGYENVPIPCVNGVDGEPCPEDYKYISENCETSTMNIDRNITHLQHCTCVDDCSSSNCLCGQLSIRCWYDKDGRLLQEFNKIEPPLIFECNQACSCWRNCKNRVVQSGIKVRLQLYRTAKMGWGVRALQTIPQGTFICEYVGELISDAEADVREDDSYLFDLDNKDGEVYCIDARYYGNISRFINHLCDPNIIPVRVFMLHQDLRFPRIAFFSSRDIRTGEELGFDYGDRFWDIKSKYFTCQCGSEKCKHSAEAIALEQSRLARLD
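Step 1: enzyme (final 20 nM) with compound, 15 min RT. Step 2: substrate peptide 500 nM and SAM 20 uM, 2 h RT. Step 3: anti-H3K9me1 antibody and AlphaScreen beads, 10 min, then plate read.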
HP1b binding inh = HP1-beta chromodomain-methylated histone interaction inhibition; AID 540317; AlphaScreen HP1-beta / biotin-H3K9me3 peptide binding; actives 0.56% (n = 390,000); Potency, µM (top dose mostly 114 µM), actives largely listed as inhibitors; note: nearly all actives have a fitted effect of over 70% in size
Target sequence (P83916 whole entry, looked up): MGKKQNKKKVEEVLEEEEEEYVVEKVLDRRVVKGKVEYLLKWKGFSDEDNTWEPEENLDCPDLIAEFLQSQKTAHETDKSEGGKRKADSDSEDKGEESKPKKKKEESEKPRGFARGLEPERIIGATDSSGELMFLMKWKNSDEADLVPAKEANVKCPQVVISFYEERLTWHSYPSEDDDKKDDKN
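HP1-beta protein (50 nM final) preincubated 30 min at room temperature with biotinylated H3(1-18)K9me3 peptide (50 nM) in PBS pH 7.4, 0.01% Tween-20, then compound added for 30 min. AlphaScreen streptavidin donor/nickel chelate acceptor beads (10 ug/mL final), 30 min dark, luminescence read.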
JMJD2A Tudor = blocks the human JMJD2A Tudor domain | AlphaScreen JMJD2A-Tudor / H3K4me3 peptide binding | Potency, µM (highest dose often 114 µM), actives largely listed as inhibitors | actives 4.4% (n = 390,000); note: nearly all actives have a fitted effect of over 50% in size
L3MBTL1 block = L3MBTL1 (human) inhibition | Q9Y468 | AlphaScreen L3MBTL1–H3K9me1 peptide binding | Potency, µM (series often up to 57.1 µM), hits mostly inhibitors | actives 0.66% (n = 230,000) | AID 485360; note: nearly all actives have a fitted effect of over 60% in size
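AlphaScreen proximity signal between nickel-chelate acceptor and streptavidin donor beads (final 10 ug/mL) reports binding of 50 nM L3MBTL1 to 75 nM biotin-H3 K9me1 peptide; complex incubated with compounds 30 min at room temperature; cefsulodin titration as control.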
Of the large screens only hits and unclear results are named; the others gave an inactive call. An excerpt weighted towards active compounds, which were near 12% of everything screened. Calls come from the whole dose curve; as a rule, active = well fitted curve in the direction sought with a large enough effect; inconclusive = small, poorly fitted or top-dose-only effect, or another doubt; inactive = no such curve, though single readings can be large; an effect the other way counts as inactive or inconclusive.

COc1cc(C2NC(=O)CCC2[N+](=O)[O-])cc(Br)c1OC (stereo unspecified)	none (no result: L3MBTL1 block)
Cc1ccc2nc3sc(C(=O)N4CCOCC4)c(N)c3cc2c1	G9a block 14µM, JMJD2A Tudor inconclusive
O=C(NCC(c1ccco1)N1CCN(c2ccccc2F)CC1)c1ccc2c(c1)OCO2 (stereo unspecified)	G9a block inconclusive (no result: Sfp PPTase inh)
COc1cccc(C2=Nn3c(nnc3-c3ccccc3C)SC2)c1	Sfp PPTase inh 63µM, JMJD2A Tudor inconclusive (no result: BAZ2B inh, G9a block, HP1b binding inh, L3MBTL1 block)
CC(c1ccccc1)n1c(-c2ccc(Cl)cc2)n[nH]c1=S (stereo unspecified)	none (no result: G9a block)
CCOc1ncccc1C(=O)OCC(=O)c1ccc(C)c(C)c1	none
CCOCc1[nH]c(=S)[nH]c(=O)c1Cc1ccc(OC(C)C)cc1	G9a block 50µM
Cc1nc(SCC(=O)Nc2ccc(Cl)cc2[N+](=O)[O-])nc(C)c1C	BAZ2B inh 45µM, G9a block 11µM, HP1b binding inh inconclusive, JMJD2A Tudor inconclusive
COC(=O)c1cccc(COC(=O)c2ccc(CS(=O)(=O)c3ccc(C)cc3)cc2)c1	none
N=C1C(c2ccccc2)=C(O)CN1c1cccc(S(=O)(=O)NCc2ccco2)c1	none
CC1CCCN(C(C(=O)NC2CCCCC2)c2cc3c(cc2[N+](=O)[O-])OCO3)C1 (stereo unspecified)	BAZ2B inh inconclusive, JMJD2A Tudor inconclusive, L3MBTL1 block 11µM
CC(C)CN1CCc2nc(-c3ccccc3)c3c(c2CC1)COC(C)C3 (stereo unspecified)	none (no result: BAZ2B inh, G9a block, HP1b binding inh, JMJD2A Tudor, L3MBTL1 block)
O=S(=O)(Nc1ncccn1)c1ccc(NC(=S)NCc2ccco2)cc1	Sfp PPTase inh inconclusive, G9a block inconclusive (no result: L3MBTL1 block)
COc1ccc(/C=C/C(=O)Nc2ccc3nc4c(c(Nc5ccccc5OC)c3c2)CCCC4)cc1	G9a block 7.9µM, JMJD2A Tudor inconclusive (no result: Sfp PPTase inh, L3MBTL1 block)
CC(C)(C)c1n[nH]c(=S)n(/N=C/c2cccs2)c1=O	none
Fc1ccc(COc2ccccc2C(=S)N2CCCC2)cc1	Sfp PPTase inh inconclusive, G9a block 1.8µM, HP1b binding inh inconclusive, JMJD2A Tudor 79µM
Cc1ccc(C)c(NC2=C(c3ccc(C(F)(F)F)cc3)C(=O)c3ccccc32)c1	BAZ2B inh inconclusive, JMJD2A Tudor inconclusive (no result: Sfp PPTase inh, L3MBTL1 block)
O=C(Nc1ccc(S(=O)(=O)N2CCCC2)cc1)C1CC(=O)N(CCc2ccc(F)cc2)C1 (stereo unspecified)	none (no result: Sfp PPTase inh)
O=C(CNS(=O)(=O)c1cccc2nsnc12)NC1CCCCC1	none (no result: L3MBTL1 block)
COc1ccccc1NC(=O)CSc1nc(N)c(C#N)cc1C#N	BAZ2B inh inconclusive, G9a block 50µM
CCOc1ccc(NC(=O)CSc2nc3ccsc3c(=O)n2CCC(C)C)cc1	none (no result: Sfp PPTase inh, L3MBTL1 block)
CC(=O)Nc1ccc(S(=O)(=O)NNC(=S)NCc2ccco2)cc1	Sfp PPTase inh 45µM, G9a block 32µM, JMJD2A Tudor inconclusive (no result: L3MBTL1 block)
CCCCN(CC)C(=O)CSc1nc2c(sc3ccccc32)c(=O)n1CCc1ccccc1	none (no result: Sfp PPTase inh, L3MBTL1 block)
CN(C)CCCN(C(=O)c1ccc2c(c1)CCCC2)c1nc2cc3c(cc2s1)OCO3	BAZ2B inh inconclusive, JMJD2A Tudor inconclusive (no result: G9a block, L3MBTL1 block)
COc1ccc(C2=Nn3c(nnc3-c3ccccc3O)SC2)cc1OC	Sfp PPTase inh 45µM (no result: BAZ2B inh, G9a block, HP1b binding inh, L3MBTL1 block)
COC(=O)C1=C(C(=O)OC)C2(OC1c1cccc(F)c1)C(=O)c1ccccc1C2=O (stereo unspecified)	Sfp PPTase inh 79µM, G9a block 25µM (no result: L3MBTL1 block)
Cc1ccc(C(=O)CSc2ncc3c(n2)-c2ccccc2N(Cc2ccc(Cl)cc2)S3(=O)=O)cc1	none (no result: Sfp PPTase inh, L3MBTL1 block)
FC(F)Oc1ccc(NC(=S)NCCc2ccccn2)cc1	none (no result: L3MBTL1 block)
CCc1nnc(NC(=O)CSc2sc3c(O)cc(=O)[nH]c3c2C#N)s1	Sfp PPTase inh 79µM, BAZ2B inh 20µM, G9a block 10µM, HP1b binding inh 40µM, JMJD2A Tudor 20µM (no result: L3MBTL1 block)
COCC(=O)N1CCC2(CCN(Cc3nccs3)CC2)CC1	none (no result: BAZ2B inh, HP1b binding inh, JMJD2A Tudor, L3MBTL1 block)
CC(C)n1c(-c2ccccc2F)n[nH]c1=S	JMJD2A Tudor 4µM (no result: G9a block)
O=S(=O)(NCc1ccccc1)c1ccc(NC(=S)NCc2ccco2)cc1	BAZ2B inh inconclusive, G9a block 50µM, JMJD2A Tudor inconclusive
Clc1ccc(-n2ncc3c(NCc4ccco4)ncnc32)cc1	none
COc1ccc(NC2CCCN(Cc3cccc4cnccc34)C2)cc1 (stereo unspecified)	BAZ2B inh 45µM, G9a block 45µM, JMJD2A Tudor inconclusive
Cc1ccc(C(=O)C[n+]2ccc3ccccc3c2)cc1	none (no result: L3MBTL1 block)
C#CCSc1nsc(SCC#C)c1C#N	HP1b binding inh inconclusive, JMJD2A Tudor 56.2µM
COc1ccccc1NC(=O)CCS(=O)(=O)c1ccc2nc(C)sc2c1	none (no result: Sfp PPTase inh, L3MBTL1 block)
C=CCNc1nc(N)c(C(=O)c2ccc3c(c2)OCO3)s1	BAZ2B inh inconclusive, G9a block 50µM
O=C(c1ccco1)N(Cc1cccc([N+](=O)[O-])c1)c1ccc(Br)cc1	Sfp PPTase inh inconclusive, BAZ2B inh 50µM, JMJD2A Tudor inconclusive (no result: G9a block)
CC(C)[C@H](NC(=O)[C@H](CCCCN)NC(=O)[C@@H](NC(=O)[C@@H]1CCCN1C(=O)[C@H](CCCN=C(N)N)NC(=O)[C@H](CCCN=C(N)N)NC(=O)[C@H](CCCCN)NC(=O)[C@H](CCCCN)NC(=O)CNC(=O)[C@@H](NC(=O)[C@@H]1CCCN1C(=O)[C@@H](N)CCCCN)C(C)C)C(C)C)C(=O)N[C@@H](Cc1ccc(O)cc1)C(=O)N1CCC[C@H]1C(=O)O	none (no result: BAZ2B inh, G9a block, HP1b binding inh, JMJD2A Tudor, L3MBTL1 block)
O=C(CN1CCN(c2ccccc2)CC1)N1CCc2[nH]c3ccccc3c2C1	BAZ2B inh 50µM, G9a block inconclusive, JMJD2A Tudor inconclusive
